Data reported in PubChem BioAssay AID1159580 (chemical genetic matrix, 2015).
The campaign covered roughly 5,500 compounds. About 2,000 (36%) were called active. Inconclusive results (about 18%) are left out. Cut-off read from the data, not from the text of the source: active = normalized growth mostly below about 0.91 (no sharp cut-off); inconclusive = no clear call, values can overlap the other calls; inactive = mostly above about 0.92. The list shows a part of the results.

Experiment: chemical genetic growth profiling, strain panel (AID 1159580);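 note: tested at 20 µM; growth read once vehicle control cultures reached saturation at 30 °C; 1 = growth at the plate median or of vehicle wells; lower values mean less growth of the strain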
Settings: growth OD

Measured: normalized growth

O=c1c(O)c(-c2ccccc2)oc2ccc3occc3c12
active: S. cerevisiae deletion strains, locus YJR075W, strain HOC1, hits give low values 0.861 | S. cerevisiae deletion strains, locus YKL009W, strain mrt4, hits give low values 0.793 | S. cerevisiae deletion strains, locus YKL160W, strain elf1, hits give low values 0.687 | S. cerevisiae deletion strains, locus YKR001C, strain vps1, hits give low values 0.772 | S. cerevisiae deletion strains, locus YLL001W, strain dnm1, hits give low values 0.657 | S. cerevisiae deletion strains, locus YLL026W, hits give low values 0.867 | S. cerevisiae deletion strains, locus YLR027C, strain aat2, hits give low values 0.795 | S. cerevisiae deletion strains, locus YLR058C, strain SHM2, hits give low values 0.854 | S. cerevisiae deletion strains, locus YLR102C, strain apc9, hits give low values 0.912 | S. cerevisiae deletion strains, locus YLR221C, strain rsa3, hits give low values 0.844 | S. cerevisiae deletion strains, locus YLR258W, strain gsy2, hits give low values 0.745 | S. cerevisiae deletion strains, locus YLR262C, strain YPT6 (second series), hits give low values 0.795 | S. cerevisiae deletion strains, locus YLR268W, strain sec22, hits give low values 0.77 | S. cerevisiae deletion strains, locus YLR320W, strain mms22, hits give low values 0.76 | S. cerevisiae deletion strains, locus YLR330W, strain CHS5, hits give low values 0.847 | S. cerevisiae deletion strains, locus YLR342W, strain FKS1 (second series), hits give low values 0.755 | S. cerevisiae deletion strains, locus YLR342W, strain FKS1, hits give low values 0.796 | S. cerevisiae deletion strains, locus YLR370C, strain arc18, hits give low values 0.768 | S. cerevisiae deletion strains, locus YLR371W, strain rom2, hits give low values 0.655 | S. cerevisiae deletion strains, locus YLR418C, strain cdc73, hits give low values 0.451 | S. cerevisiae deletion strains, locus YML032C, strain rad52, hits give low values 0.685 | S. cerevisiae deletion strains, locus YML120C, strain ndi1, hits give low values 0.753 | S. cerevisiae deletion strains, locus YML124C, strain tub3, hits give low values 0.899 | S. cerevisiae deletion strains, locus YMR058W, strain fet3, hits give low values 0.817 | S. cerevisiae deletion strains, locus YMR078C, strain ctf18, hits give low values 0.852 | S. cerevisiae deletion strains, locus YMR125W, strain sto1, hits give low values 0.877 | S. cerevisiae deletion strains, locus YMR129W, hits give low values 0.88 | S. cerevisiae deletion strains, locus YMR205C, strain PFK2, hits give low values 0.611 | S. cerevisiae deletion strains, locus YMR223W, strain ubp8, hits give low values 0.762 | S. cerevisiae deletion strains, locus YMR263W, strain SAP30, hits give low values 0.854 | S. cerevisiae deletion strains, locus YNL067W, strain RPL9B, hits give low values 0.863 | S. cerevisiae deletion strains, locus YNL071W, strain lat1, hits give low values 0.363 | S. cerevisiae deletion strains, locus YNL209W, strain ssb2, hits give low values 0.853 | S. cerevisiae deletion strains, locus YNL233W, strain BNI4, hits give low values 0.693 | S. cerevisiae deletion strains, locus YNL271C, strain bni1, hits give low values 0.889 | S. cerevisiae deletion strains, locus YNL298W, strain CLA4, hits give low values 0.887 | S. cerevisiae deletion strains, locus YNL307C, strain MCK1, hits give low values 0.521 | S. cerevisiae deletion strains, locus YNL322C, strain KRE1 (second series), hits give low values 0.814 | S. cerevisiae deletion strains, locus YNR052C, strain pop2, hits give low values 0.864 | S. cerevisiae deletion strains, locus YOL147C, strain pex11, hits give low values 0.703 | S. cerevisiae deletion strains, locus YOR001W, strain rrp6, hits give low values 0.826 | S. cerevisiae deletion strains, locus YOR070C, strain gyp1, hits give low values 0.806 | S. cerevisiae deletion strains, locus YOR080W, strain dia2, hits give low values 0.889 | S. cerevisiae deletion strains, locus YOR083W, strain WHI5, hits give low values 0.79 | S. cerevisiae deletion strains, locus YOR106W, strain vam3, hits give low values 0.737 | S. cerevisiae deletion strains, locus YOR136W, strain idh2, hits give low values 0.876 | S. cerevisiae deletion strains, locus YOR144C, strain elg1, hits give low values 0.823 | S. cerevisiae deletion strains, locus YOR184W, strain ser1, hits give low values 0.557 | S. cerevisiae deletion strains, locus YOR265W, strain rbl2, hits give low values 0.85 | S. cerevisiae deletion strains, locus YOR270C, strain vph1, hits give low values 0.409 | S. cerevisiae deletion strains, locus YOR290C, strain snf2, hits give low values 0.589 | S. cerevisiae deletion strains, locus YOR316C, strain cot1, hits give low values 0.881 | S. cerevisiae deletion strains, locus YPL051W, strain arl3, hits give low values 0.725 | S. cerevisiae deletion strains, locus YPL078C, strain atp4, hits give low values 0.513 | S. cerevisiae deletion strains, locus YPL106C, strain sse1, hits give low values 0.769 | S. cerevisiae deletion strains, locus YPL240C, strain hsp82, hits give low values 0.833 | S. cerevisiae deletion strains, locus YPR119W, strain clb2, hits give low values 0.888 | S. cerevisiae deletion strains, locus YPR163C, strain tif3, hits give low values 0.72 | S. cerevisiae deletion strains, locus YPR167C, strain met16, hits give low values 0.851 | S. cerevisiae deletion strains, strain wtn01, hits give low values 0.757 | S. cerevisiae strains, strain wild type, hits give low values 0.896
inactive: S. cerevisiae deletion strains, locus YKL068W, hits give low values 0.962 | S. cerevisiae deletion strains, locus YKL085W, strain MDH1 (second series), hits give low values 0.937 | S. cerevisiae deletion strains, locus YKL085W, strain MDH1, hits give low values 0.937 | S. cerevisiae deletion strains, locus YKL190W, strain CNB1, hits give low values 0.941 | S. cerevisiae deletion strains, locus YKR026C, strain gcn3, hits give low values 0.954 | S. cerevisiae deletion strains, locus YKR091W, strain srl3, hits give low values 0.974 | S. cerevisiae deletion strains, locus YLL041C, strain sdh2, hits give low values 0.948 | S. cerevisiae deletion strains, locus YLR039C, strain RIC1, hits give low values 0.878 | S. cerevisiae deletion strains, locus YLR113W, strain HOG1, hits give low values 0.893 | S. cerevisiae deletion strains, locus YLR262C, strain YPT6, hits give low values 0.946 | S. cerevisiae deletion strains, locus YLR357W, strain rsc2, hits give low values 0.87 | S. cerevisiae deletion strains, locus YLR384C, strain iki3, hits give low values 0.954 | S. cerevisiae deletion strains, locus YML016C, strain PPZ1, hits give low values 0.939 | S. cerevisiae deletion strains, locus YMR231W, strain pep5, hits give low values 1 | S. cerevisiae deletion strains, locus YMR307W, strain GAS1, hits give low values 0.687 | S. cerevisiae deletion strains, locus YNL128W, strain TEP1, hits give low values 0.911 | S. cerevisiae deletion strains, locus YNL183C, strain NPR1, hits give low values 0.884 | S. cerevisiae deletion strains, locus YNL248C, strain rpa49, hits give low values 0.953 | S. cerevisiae deletion strains, locus YNL250W, strain rad50, hits give low values 0.921 | S. cerevisiae deletion strains, locus YNL322C, strain KRE1, hits give low values 0.954 | S. cerevisiae deletion strains, locus YNR049C, strain mso1, hits give low values 0.93 | S. cerevisiae deletion strains, locus YOL012C, strain htz1 1.09 | S. cerevisiae deletion strains, locus YOR061W, strain CKA2, hits give low values 0.935 | S. cerevisiae deletion strains, locus YOR069W, strain VPS5, hits give low values 0.932 | S. cerevisiae deletion strains, locus YOR231W, strain MKK1, hits give low values 0.909 | S. cerevisiae deletion strains, locus YPL241C, strain CIN2, hits give low values 0.966 | S. cerevisiae deletion strains, locus YPL256C, strain CLN2, hits give low values 0.982 | S. cerevisiae deletion strains, locus YPR141C, strain kar3, hits give low values 0.956
